What all share (experiment): PBM; 200 nM protein, PBS
What all share (details): dsDNA, one strand shown

Experiment [1] has as its target T1, PAX4 (Homo sapiens, UniProt O43316 9-242, R200K).
T1 sequence: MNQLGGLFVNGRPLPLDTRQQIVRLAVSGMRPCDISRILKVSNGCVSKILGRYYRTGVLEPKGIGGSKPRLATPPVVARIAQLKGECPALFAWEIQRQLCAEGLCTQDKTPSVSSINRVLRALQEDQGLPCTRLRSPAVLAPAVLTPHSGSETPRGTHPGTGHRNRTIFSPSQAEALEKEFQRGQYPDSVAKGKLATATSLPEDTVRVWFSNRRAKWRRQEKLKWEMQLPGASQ

Experiment [2] has as its target T2, PAX4 (Homo sapiens, UniProt O43316 9-242).
T2 sequence: T1 sequence with K192R

In experiment [3] the target is T3, PAX4 (Homo sapiens, UniProt O43316 9-242, R200Q).
T3 sequence: T1 sequence with K192Q

Experiment [4] addresses T4, PAX4 (Homo sapiens, UniProt O43316 9-242, F177V).
T4 sequence: T1 sequence with F169V, K192R

For experiment [5], the target named is T5, PAX4 (Homo sapiens, UniProt O43316 9-242, F177Y).
T5 sequence: T1 sequence with F169Y, K192R

Experiment [6] deals with T6, PAX4 (Homo sapiens, UniProt O43316 9-242, R227W).
T6 sequence: T1 sequence with K192R, R219W

The target in experiment [7] is HOXA2 (Homo sapiens, UniProt O43364 129-215, R185T).
Experiment [8] deals with HOXA2 (Homo sapiens, UniProt O43364 129-215, R185K).
Experiment [9] deals with HOXA2 (Homo sapiens, UniProt O43364 129-215, Y150S).
For experiment [10], the target named is HOXA4 (Homo sapiens, UniProt Q00056 201-287, W262F).
The target in experiment [11] is HOXA2 (Homo sapiens, UniProt O43364 129-215).
Experiment [12] concerns the target MSX2 (Homo sapiens, UniProt P35548 130-214).
Experiment [13] deals with T7, VENTX (Homo sapiens, UniProt O95231 78-163, R121Q).
T7 sequence: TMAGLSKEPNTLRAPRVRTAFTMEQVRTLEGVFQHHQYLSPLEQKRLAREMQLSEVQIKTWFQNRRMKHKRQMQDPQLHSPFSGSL

In experiment [14] the target is T8, VENTX (Homo sapiens, UniProt O95231 78-163, Y115F).
T8 sequence: T7 sequence with Y38F, Q44R

Experiment [15] has as its target HOXA7 (Homo sapiens, UniProt P31268 116-202).
For experiment [16], the target named is HOXA7 (Homo sapiens, UniProt P31268 116-202, W177C).
In experiment [17] the target is ALX3 (Homo sapiens, UniProt O95076 139-225, N203S).
The target of experiment [18] is ALX3 (Homo sapiens, UniProt O95076 139-225, N203Q).
The target of experiment [19] is ALX3 (Homo sapiens, UniProt O95076 139-225).
For experiment [20], the target named is ALX3 (Homo sapiens, UniProt O95076 139-225, L168V).

Substitutions are numbered along the chain they refer to.

HOXA7 (Homo sapiens, UniProt P31268 116-202, W177C), sequence (P31268 116-202 W177C): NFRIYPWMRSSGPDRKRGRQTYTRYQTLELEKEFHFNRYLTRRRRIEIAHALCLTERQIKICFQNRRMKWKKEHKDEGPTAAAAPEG
HOXA2 (Homo sapiens, UniProt O43364 129-215, Y150S), sequence (O43364 129-215 Y150S): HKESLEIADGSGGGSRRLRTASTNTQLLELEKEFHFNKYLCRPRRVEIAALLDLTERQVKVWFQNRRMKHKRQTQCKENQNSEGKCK
HOXA7 (Homo sapiens, UniProt P31268 116-202), sequence (P31268 116-202): as the sequence (P31268 116-202 W177C) above, with C62W counted along it
HOXA2 (Homo sapiens, UniProt O43364 129-215, R185T), sequence (O43364 129-215 R185T): as the sequence (O43364 129-215 Y150S) above, with S22Y, R57T counted along it
HOXA2 (Homo sapiens, UniProt O43364 129-215, R185K), sequence (O43364 129-215 R185K): as the sequence (O43364 129-215 Y150S) above, with S22Y, R57K counted along it
HOXA4, sequence (Q00056 201-287 W262F): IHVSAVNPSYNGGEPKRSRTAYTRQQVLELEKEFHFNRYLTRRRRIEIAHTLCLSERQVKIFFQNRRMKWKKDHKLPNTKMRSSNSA
HOXA2 (Homo sapiens, UniProt O43364 129-215), sequence (O43364 129-215): as the sequence (O43364 129-215 Y150S) above, with S22Y counted along it
MSX2, sequence (P35548 130-214): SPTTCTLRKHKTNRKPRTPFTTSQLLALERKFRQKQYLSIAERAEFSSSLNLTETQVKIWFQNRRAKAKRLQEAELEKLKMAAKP
ALX3 (Homo sapiens, UniProt O95076 139-225, N203S), sequence (O95076 139-225 N203S): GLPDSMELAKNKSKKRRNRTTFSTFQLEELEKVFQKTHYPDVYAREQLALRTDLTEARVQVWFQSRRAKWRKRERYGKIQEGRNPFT
ALX3 (Homo sapiens, UniProt O95076 139-225, N203Q), sequence (O95076 139-225 N203Q): as the sequence (O95076 139-225 N203S) above, with S65Q counted along it
ALX3 (Homo sapiens, UniProt O95076 139-225), sequence (O95076 139-225): as the sequence (O95076 139-225 N203S) above, with S65N counted along it
ALX3 (Homo sapiens, UniProt O95076 139-225, L168V), sequence (O95076 139-225 L168V): as the sequence (O95076 139-225 N203S) above, with L30V, S65N counted along it

Consider AGAGCGCG, for which the binding signal is 9.35 upbm affinity estimate (log intensity, higher = more binding, comparable within an allelic series) in experiment [1]; 9.24 upbm affinity estimate (log intensity, higher = more binding, comparable within an allelic series) in experiment [2]; 9.35 upbm affinity estimate (log intensity, higher = more binding, comparable within an allelic series) in experiment [3]; 9.32 upbm affinity estimate (log intensity, higher = more binding, comparable within an allelic series) in [4]; 9.31 upbm affinity estimate (log intensity, higher = more binding, comparable within an allelic series) in experiment [5]; 9.39 upbm affinity estimate (log intensity, higher = more binding, comparable within an allelic series) in experiment [6].
Take TCCCCCCA: the binding signal in experiment [7] was 7.32 upbm affinity estimate (log intensity, higher = more binding, comparable within an allelic series); in experiment [8], 10.4 upbm affinity estimate (log intensity, higher = more binding, comparable within an allelic series); in [9] it was 10.2 upbm affinity estimate (log intensity, higher = more binding, comparable within an allelic series); in experiment [10], 9.56 upbm affinity estimate (log intensity, higher = more binding, comparable within an allelic series); in [11] it was 7.41 upbm affinity estimate (log intensity, higher = more binding, comparable within an allelic series).
As for CCAGCGCA, in experiment [12], the binding signal is 9.44 upbm affinity estimate (log intensity, higher = more binding, comparable within an allelic series).
Regarding CGATTATC, the binding signal in [13] was 10.6 upbm affinity estimate (log intensity, higher = more binding, comparable within an allelic series); in experiment [14] it was 10.6 upbm affinity estimate (log intensity, higher = more binding, comparable within an allelic series).
As to CGCAATTA, the binding signal was 11.2 upbm affinity estimate (log intensity, higher = more binding, comparable within an allelic series) in [15]; 11.4 upbm affinity estimate (log intensity, higher = more binding, comparable within an allelic series) in [14]; 12.4 upbm affinity estimate (log intensity, higher = more binding, comparable within an allelic series) in experiment [7]; 13.1 upbm affinity estimate (log intensity, higher = more binding, comparable within an allelic series) in [8]; 13.7 upbm affinity estimate (log intensity, higher = more binding, comparable within an allelic series) in experiment [12]; 10.7 upbm affinity estimate (log intensity, higher = more binding, comparable within an allelic series) in experiment [9]. Further, the binding signal is 8.67 upbm affinity estimate (log intensity, higher = more binding, comparable within an allelic series) in [16] and 12.1 upbm affinity estimate (log intensity, higher = more binding, comparable within an allelic series) in [11].
Regarding CGGGCCCG, the binding signal in experiment [15] was 8.8 upbm affinity estimate (log intensity, higher = more binding, comparable within an allelic series); in experiment [1], 9.58 upbm affinity estimate (log intensity, higher = more binding, comparable within an allelic series); in experiment [2] it was 9.62 upbm affinity estimate (log intensity, higher = more binding, comparable within an allelic series); in experiment [3], 9.41 upbm affinity estimate (log intensity, higher = more binding, comparable within an allelic series); in experiment [4], 9.21 upbm affinity estimate (log intensity, higher = more binding, comparable within an allelic series); in experiment [5], 9.11 upbm affinity estimate (log intensity, higher = more binding, comparable within an allelic series). Also, the binding signal is 9.33 upbm affinity estimate (log intensity, higher = more binding, comparable within an allelic series) in experiment [6] and 8.26 upbm affinity estimate (log intensity, higher = more binding, comparable within an allelic series) in experiment [16].
Take GAGCTGGC: the binding signal in experiment [15] was 8.29 upbm affinity estimate (log intensity, higher = more binding, comparable within an allelic series); in experiment [16], 8.35 upbm affinity estimate (log intensity, higher = more binding, comparable within an allelic series).
Take CGACGCGA: the binding signal in [13] is 7.97 upbm affinity estimate (log intensity, higher = more binding, comparable within an allelic series); in experiment [14] it was 8.13 upbm affinity estimate (log intensity, higher = more binding, comparable within an allelic series).
In the case of ACAATTAT, the binding signal is 10.6 upbm affinity estimate (log intensity, higher = more binding, comparable within an allelic series) in experiment [4]; 13.8 upbm affinity estimate (log intensity, higher = more binding, comparable within an allelic series) in experiment [12]; 8.71 upbm affinity estimate (log intensity, higher = more binding, comparable within an allelic series) in experiment [17].
With CCAGGACC, the binding signal in experiment [13] is 8.04 upbm affinity estimate (log intensity, higher = more binding, comparable within an allelic series); in [14], 8.14 upbm affinity estimate (log intensity, higher = more binding, comparable within an allelic series).
Take CCGCCCCC: the binding signal in experiment [13] was 8.05 upbm affinity estimate (log intensity, higher = more binding, comparable within an allelic series); in experiment [14], 7.95 upbm affinity estimate (log intensity, higher = more binding, comparable within an allelic series); in experiment [7], 6.99 upbm affinity estimate (log intensity, higher = more binding, comparable within an allelic series); in [8], 9.92 upbm affinity estimate (log intensity, higher = more binding, comparable within an allelic series); in [9], 10.2 upbm affinity estimate (log intensity, higher = more binding, comparable within an allelic series); in experiment [11], 6.94 upbm affinity estimate (log intensity, higher = more binding, comparable within an allelic series).
CCTAGCTC: the binding signal was 8.35 upbm affinity estimate (log intensity, higher = more binding, comparable within an allelic series) in [13]; 8.59 upbm affinity estimate (log intensity, higher = more binding, comparable within an allelic series) in experiment [15]; 8.28 upbm affinity estimate (log intensity, higher = more binding, comparable within an allelic series) in experiment [14]; 8.42 upbm affinity estimate (log intensity, higher = more binding, comparable within an allelic series) in experiment [16]; 9.87 upbm affinity estimate (log intensity, higher = more binding, comparable within an allelic series) in experiment [10].
As to GCCCCCCA, the binding signal in experiment [10] was 9.58 upbm affinity estimate (log intensity, higher = more binding, comparable within an allelic series).
With CCGAGCCG, the binding signal in [15] is 8.34 upbm affinity estimate (log intensity, higher = more binding, comparable within an allelic series); in experiment [18] it was 7.62 upbm affinity estimate (log intensity, higher = more binding, comparable within an allelic series); in [19], 7.46 upbm affinity estimate (log intensity, higher = more binding, comparable within an allelic series); in [20], 7.69 upbm affinity estimate (log intensity, higher = more binding, comparable within an allelic series); in experiment [16] it was 8.22 upbm affinity estimate (log intensity, higher = more binding, comparable within an allelic series); in experiment [17], 7.67 upbm affinity estimate (log intensity, higher = more binding, comparable within an allelic series).

The values are drawn from PMC11006913.
